Laboratory results as given in PubChem BioAssay (NCI).
The panel holds about 83,000 compounds, 20% with a hit somewhere; the sample as a whole holds those more often.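 Single-concentration screen, 48 h exposure, 96-well plates. Endpoint: percent growth. Below 10 = active.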 Unmarked numbers belong to inactive results. The source made the active and inactive calls.

Legend:
Test in all cases: NCI-60 one-dose screen, 48 h (100 = growth as untreated, 0 = no growth, -100 = all killed)
Settings in all cases: 10 µM unless noted
[1] = system: NCI-H23 lung
[2] = system: NCI-H226 lung
[3] = system: HOP-62 NSCLC
[4] = system: NCI-H460 lung
[5] = system: HOP-92 NSCLC
[6] = system: NCI-H522 lung
[7] = system: A549/ATCC NSCLC
[8] = system: 786-0 renal
[9] = system: COLO 205 colon

SMILES	growth [1]	growth [2]	growth [3]	growth [4]	growth [5]	growth [6]	growth [7]	growth [8]	growth [9]
Cn1c(=O)c2c(nc(NC3=NS(=O)(=O)c4ccccc43)n2Cc2ccccc2)n(C)c1=O	92.5%	88.5%	93.4%	102%	94%	94.1%	102%	101%	120%
O=C(Nc1ncc(Cc2ccccc2Cl)s1)c1cccs1	80.3%	85.1%	66.6%	57.7%	58.6%	51.9%	54.1%	86.1%	85.8%
CN(Cc1cnc2nc(N)nc(N)c2n1)c1c(Cl)cc(C(=O)NC(CCC(=O)O)C(=O)O)cc1Cl (stereo not given)	25.8%	67.5%	23.8%	20.2%	15.4%	24.5%	15.6%	12.7%	53%
CN(C)c1ccc(-c2cc(-c3ccc(Nc4nc(Nc5ccc(Cl)cc5)nc(Nc5ccc(Cl)cc5)n4)cc3)nc(N)c2C#N)cc1	87.8%	107%	73%	86.3%	46.3%	87.6%	72.3%	72.4%	69.8%
CC/C=C\C/C=C/C=C1/C(=O)C=C[C@@H]1C/C=C\CCCC(=O)OC	24.9%	55.7%	36.1%	76.2%	42.4%	-32.3% (active)	80.8%	-15% (active)	14.1%
CCOC(=O)C(=Cc1cccc(C#N)c1)C(=O)OCC	68.4%	38.1%	115%	95.9%	63.2%	16.7%	75.5%	86.4%	47.1%
O=C(N/N=C/c1ccc(O)cc1O)c1ccc(Nc2ccnc(C(F)(F)F)c2)cc1	52.4%	16.8%	31.1%	24.6%	40.9%	44.2%	80.6%	33.7%	9.64% (active)
O=C(Nc1ccc(F)cc1)Nc1ccccc1CNc1nc(Nc2ccc(OCCN3CCCC3)cc2)ncc1Cl	60.8%	99.1%	51.3%	9.85% (active)	52.2%	37%	38.2%	-16.3% (active)	0.109% (active)
Clc1ccc(-c2nc(-c3c[nH]c4ncccc34)cs2)cc1	35% [100 µM]	47.7% [100 µM]	6.83% [100 µM] (active)	72.5% [100 µM]	-42.4% [100 µM] (active)	71.7% [100 µM]	55.2% [100 µM]	34.6% [100 µM]	93.2% [100 µM]
CCNC(=O)Oc1ccc(/C(=C(/C)Cc2ccc(OC)cc2)c2ccc(OCCN3CCCCCC3)cc2)cc1	75.9%	96.2%	84.4%	30.6%	40.8%	54.2%	54.9%	72%	28.7%
